About 1,100 (52%) of roughly 2,100 compounds were called active. Inconclusive results (about 29%) are left out. Calls come from the whole dose curve; as a rule, active = well fitted inhibition curve with a large enough effect; inconclusive = small, poorly fitted or top-dose-only effect; inactive = no such curve, though single readings can be large or run the other way. So high a share suggests a set chosen from earlier hits. This is one part of the list.
target: DNA dC->dU-editing enzyme APOBEC-3F (Homo sapiens) (UniProt Q8IUX4); test: qHTS for inhibitors of Vif-A3F interactions: Cherry picks counterscreen; conditions: HeLa A3F-eYFP/Vif cells, eYFP fluorescence, 24 h; series mostly up to 46.1 µM; activity, negative = inhibitor: at the top concentration; note: nearly all actives have a fitted effect of over 65% in size
Text: The recent discovery and characterization of host restriction factors, which provide a potent defense to invading retroviruses, has provided new targets for antiviral drug development. APOBEC3G (A3G) and APOBEC3F (A3F) are potent cytidine deaminases that block HIV-1 replication; HIV-1 expresses the Vif protein, which counteracts A3G and A3F by binding to them and inducing their proteasomal degradation. The Vif-A3G and Vif-A3F interactions provide two potential targets for development of small molecules which can interfere with the ability of Vif to degrade A3G or A3F. […] To identify inhibitors that can interfere with Vif mediated degradation of A3G and A3F, we have developed Hela cell lines that stably express A3G or A3F tagged with eYFP at the C-terminal end (A3G-eYFP or A3F-eYFP, respectively) and Vif. In the absence of an inhibitor, Vif induces degradation of A3G-eYFP and A3F-eYFP, and the cells are not fluorescent. In the presence of an inhibitor, it is expected that Vif will be unable to degrade A3G-eYFP and/or A3F-eYFP, resulting in an increase in yellow fluorescence. In this counterscreen assay, Vif A3F was screened against the cherry picks ordered from the MLSMR. NIH Chemical Genomics Center [NCGC] NIH Molecular Libraries Probe Centers Network [MLPCN] MLPCN Grant: MH093245 Assay Submitter (PI): Vinay Pathak, National Cancer Institute
A3F-Vif cells were harvested from T225 flask and resuspended in phenol free OPTI-MEM medium with 5% FBS. Then 5 uL of 140,000 cells/mL resuspended cells was dispensed into each well of low base Aurora COC 1,536-well plates (black walled, clear bottom) using a Multidrop Combi dispenser. After overnight culture at 37 deg C with 5% CO2, a total of 23 nL of compounds at 5 selected concentrations from the NPC or positive control (2 mM stock of MG132) in DMSO was transferred to each well of the assay plate using a pintool (Kalypsys, San Diego, CA), and the plates were further incubated at 37 deg C with 5% CO2 for 24 hours. After that, the plates were measured on Acumen Explorer (TTP Lab Tech). The fluorescence was detected by 488 nm/Ex and […].
% is set by controls: 0 for no effect and ±100 for the full control effect; potency is the fitted concentration of half-maximal effect.

DNA dC->dU-editing enzyme APOBEC-3F (Homo sapiens), sequence (Q8IUX4 whole entry, looked up): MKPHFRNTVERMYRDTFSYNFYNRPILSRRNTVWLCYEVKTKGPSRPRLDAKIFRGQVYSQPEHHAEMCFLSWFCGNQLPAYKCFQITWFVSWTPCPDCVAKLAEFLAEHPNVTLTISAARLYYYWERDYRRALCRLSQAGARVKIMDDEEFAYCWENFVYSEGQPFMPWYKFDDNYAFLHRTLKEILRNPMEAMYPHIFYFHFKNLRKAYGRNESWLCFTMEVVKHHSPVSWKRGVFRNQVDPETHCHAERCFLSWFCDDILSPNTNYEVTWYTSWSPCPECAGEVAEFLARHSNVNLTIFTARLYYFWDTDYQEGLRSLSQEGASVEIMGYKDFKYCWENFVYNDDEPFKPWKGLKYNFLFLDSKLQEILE

SMILES | activity, negative = inhibitor | Potency
CCOc1cc(/C=C2/SC(=S)N(CC3CCCO3)C2=O)ccc1O (stereo unspecified) |  | 14.6 µM (active)
C/C(=N\Nc1nccnc1Cl)c1ccc(Cl)c(Cl)c1 | -1.06% (inactive) | 
N#Cc1c(-c2ccccc2F)cc(C2CC2)nc1SCC(=O)c1cccs1 |  | 14 µM (active)
CC(=O)/C(=C\N(C)C)Sc1ccc(Cl)cc1 | 4.05% [at 36.9 µM] (inactive) | 
CCN(Cc1ccccc1)c1ccc(/C=C/c2nccc3ccccc23)cc1 |  | 20.6 µM (active)
Cc1cccc(C)c1NC(=S)NC(C)CCc1ccccc1 (stereo unspecified) | -1% (inactive) | 
CCCN1C(=O)S/C(=C\c2ccc(N3CCOCC3)o2)C1=O |  | 3.96 µM (active)
Clc1ccccc1/C=N/NC1=Nc2cccc3cccc1c23 |  | 16.4 µM (active)
CCN(CC)C(=O)c1ccc(/C=C/c2c[nH]c3ccccc23)[n+](C)c1 |  | 16.4 µM (active)
Cc1cc(N2CCCC2)ccc1/C=C1\NC(=S)N(C)C1=O |  | 2.91 µM (active)
O=C1CC(c2ccccc2F)c2cc3c(cc2N1)CCC3 (stereo unspecified) |  | 2.5 µM (active)
Cc1c(NC(=O)c2csc3c2CCCC3)c(=O)n(-c2ccccc2)n1C | 9.75% (inactive) | 
CC(=O)c1cccc(-c2ccnc3c2CC(C(=O)NCc2ccco2)O3)c1 (stereo unspecified) |  | 1.98 µM (active)
CCc1nc(Nc2ccc3nccnc3c2)c2oc3ccccc3c2n1 |  | 23.1 µM (active)
COc1cc(NC(=O)C2=C(N3CCOCC3)/C(=C\c3ccc(N(C)C)cc3)CCC2)cc(OC)c1OC |  | 5.59 µM (active)
COc1cc(/C=C(/C#N)c2nc3ccccc3[nH]2)ccc1OC(=O)c1ccco1 | 32.9% [at 36.9 µM] (inactive) | 
Cc1nnc(N2C(=O)c3cccc4c([N+](=O)[O-])ccc(c34)C2=O)s1 |  | 20.6 µM (active)
c1ccc2c(c1)nc(N1CCOCC1)c1nnnn12 |  | 20.6 µM (active)
COc1cccc(C(=O)Nc2ncc3c(n2)CC(c2ccc(OC)cc2OC)CC3=O)c1 (stereo unspecified) |  | 11.2 µM (active)
Cn1c(=S)c2[nH]c(SCCN3CCCC3)nc2n(C)c1=O | 5.61% (inactive) | 
COc1cc(SC)ccc1C(=O)N1CCN(c2ccccc2OC)CC1 |  | 3.53 µM (active)
COc1ccccc1C(=O)N1CCN(c2cccc(Cl)c2)CC1 |  | 1.25 µM (active)
N#C/C=C/N1CCN(C(=O)c2ccco2)CC1 | 15% [at 36.9 µM] (inactive) | 

SMILES | activity, negative = inhibitor | Potency
N#C/C(=C\c1ccc(-c2ccc(C(=O)O)cc2)o1)c1nc2ccccc2[nH]1 |  | 2.59 µM (active)
C=CCNC(=S)N/N=C/c1ccc(C)cc1C | -7.51% (inactive) | 
NC(=S)N/N=C/c1ccccc1OC(=O)/C=C/c1ccccc1 | 6.59% (inactive) | 
O=c1c(O)c(-c2cccs2)oc2ccccc12 |  | 2.59 µM (active)
Cc1cc(C)n(-c2nc3c(c(=O)[nH]c(=O)n3C)n2CC(O)COc2ccc(Cl)cc2Cl)n1 (stereo unspecified) |  | 2.23 µM (active)
CCN(CC)c1ccc(/C=C/c2ccnc3ccccc23)cc1 |  | 23.1 µM (active)
CN(C)CCCN(C(=O)/C=C/c1cccs1)c1nc2ccc(F)cc2s1 | -13.7% (inactive) | 
Cc1ccc(N2C(=O)CS/C2=C(\C(Cl)=C(Cl)Cl)[N+](=O)[O-])cc1 | -2.43% (inactive) | 
O=C1c2cccc3c(N4CCCCC4)ccc(c23)C(=O)N1CCO |  | 17.7 µM (active)
COc1cc2c3nnc(-c4ccc(F)cc4)c-3cn(Cc3ccc(C)cc3)c2cc1OC |  | 15.8 µM (active)
CCOc1cc(N(CC)CC)ccc1/C=C(/C#N)c1nc2ccccc2[nH]1 | 47.3% (inactive) | 
CCn1c2ccccc2c2cc(NC(=O)CNCc3ccccc3OC)ccc21 |  | 4.98 µM (active)
CCOC(=O)c1sc2cc([N+](=O)[O-])cc(SCC(C)C)c2c1N |  | 2.31 µM (active)
Cc1cc(C)nc(Nc2nc(C(N)Cc3ccccc3)cs2)n1 (stereo unspecified) |  | 14 µM (active)
CN(C)c1ccc(/C=C(/C(=O)c2ccc(Cl)cc2Cl)n2cncn2)cc1 |  | 14 µM (active)
O=[N+]([O-])c1ccc(N/N=C/c2c[nH]c3ccccc23)c(S(=O)(=O)Nc2ccc(Cl)cc2)c1 |  | 18.4 µM (active)
CCOC(=S)SCC(=O)N1CCc2cc(OC)ccc2C1C1C(=O)CCCC1=O (stereo unspecified) |  | 15.8 µM (active)
Cc1cc2c(cc(C(=O)OCC(=O)NCc3cccs3)n2C(C)C)o1 |  | 1.77 µM (active)
Cc1cc(C)c2nccc(/C=C/c3ccc(N(C)C)cc3)c2c1 |  | 13 µM (active)
CC(=O)N1CCc2nc3sc(C(=O)c4ccc(F)cc4)c(N)c3c(C(F)(F)F)c2C1 |  | 18.4 µM (active)
CCOC(=O)c1c(-c2ccc(C)cc2)csc1NC(=O)/C(C#N)=C/c1ccc(O)c(OC)c1 | 16.7% [at 36.9 µM] (inactive) | 
CN1C(=O)N(C)c2ccc(C=O)c3cccc1c23 | 14.9% (inactive) | 
COc1cc(C(=O)OCC(=O)Nc2ccc(N3CCOCC3)cc2)ccc1OCC(C)C | 12% [at 36.9 µM] (inactive) | 
